# Over roughly 25,000 sequences, “ln(normalized median fluorescence intensity)” has its median near 9.7; the highest 2% begin near 11. The sample holds the highest values, similar sequences and a random draw of the others, so the mix is not that of the screen.
# Tested on: PfAP2-HC AP2 domain (GST-tagged)
# Test: gcPBM binding intensity (ln(normalized median fluorescence intensity)); higher = stronger DNA binding
# In short: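 DNA-binding domains from P. falciparum, fused to GST and produced in E. coli, were put on an Agilent 4 × 180k double-stranded probe array for 1 h in 1× PBS holding 1% milk, 0.2 mg/ml BSA, 0.5% salmon testes DNA and 0.03% Triton X-100. Probes were primer-extended, 36 bp long and drawn from intergenic genomic regions, with negative controls included. After Alexa488 anti-GST antibody detection and a 488 nm scan, binding intensity was set as the highest Masliner-normalised natural-log median intensity across replicate spots of either probe orientation.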
row,Sequence,gcPBM binding intensity (ln)
1,CATATACATAGACACACACACACATAAATAAATATA [CACACA_site6749],10.4
2,GAGAACATTGATACACGTACATAAGTTATAAGTATT [XGTACX_site7665],9.71
3,ACCTATTTCAAACACACACACACACCCACAAACATA [CACACA_site977],10.9
4,TAATTATATAAATACACACACATACACCCAAATAAA [CACACA_site5819],11.1
5,GAATATGTTAACATTTGTACATAAAATTTTTTACAA [XGTACX_site2444],9.49
6,CTTACCAAAAAACACACACACACAAAATATATAAAT [CACACA_site1870],11.2
7,TTTTTTTGCATTTCATGTACATATATTGAGCTTAAA [XGTACX_site8485],9.6
8,AATAAAAAGAAACACACACACACACCCATATATATA [CACACA_site3589],11.5
9,AAATAGCCAAAAATCATGCACACCTAAAAAAAAAAA [CACACA_site2572],9.77
10,ATACAACAGATATATACACACATATAACAATAATAA [CACACA_site7560],10
11,TAAAACAGAATGAGGAGTACAAAAAGAAGAAAAGGG [XGTACX_site1246],9.83
12,TATTTATTTATATAAACACACATAAATATAAATATA [CACACA_site6653],9.45
13,TATTTTGTTCTTTCCACACACAAATACAGATATTGT [CACACA_site6097],10.1
14,TAATACTTAGAGAAAAGTACGTATGAACTTATGTAA [XGTACX_site5504],9.59
15,TAAAATAACTCACAAAGTACAAAAATAAGCATATGA [XGTACX_site7046],9.79
16,ATATAGTAAAATTATACACACATGAATTTTCCCATA [CACACA_site3113],9.81
17,AATTCACATGTGAACTAAAAGAATATTATATATATA [CACACA_negctrl_site1632],9.55
18,CGCACAGACGGACACACACACACATATATATATATA [CACACA_site5249],11.1
19,TAAATAAATACATACACACACATACAGATATATATA [CACACA_site5690],10.5
20,CCTTTAAGCAAAAACACACACACATATATATATATA [CACACA_site348],10
21,TAAAATATATAAAACTGTACATTTTAAAGGCACAAC [XGTACX_site8342],9.98
22,TATAAATACAGATACACACACACACCGATATATATA [CACACA_site5271],10.4
23,TAAAGGCAAACAAACACACACACATATATACATATA [CACACA_site2123],11.1

row,Sequence,gcPBM binding intensity (ln)
1,TCTCATAGTAGACACACACACACACGCACATATATA [CACACA_site6916],11.3
2,ACATTCTATACATACACACCCACACCCAAAAAAAAA [CACACA_site863],10
3,AAAAAACATACATACACACACATAAATATATATATT [CACACA_site2699],10.4
4,ATGGTACATACATACACACACACAAAAAAAAAAAAA [CACACA_site1578],11.3
5,ATATATTTATATATTACACACAATATTGTAGACATA [CACACA_site4669],9.74
6,CATATACACGAACACACACACACACGCACAAAAAAA [CACACA_site6376],10.6
7,CGTGGGAGCGGACACACACACACACCCATATATATA [CACACA_site4340],10.4
8,CTATAATAATAAAGTGAACACACACCGATAATATAT [CACACA_site9377],10.1
9,TATATACACAGACACACACACACATACACGCACATA [CACACA_site6909],10.5
10,TACACGCATGGACACACACACACACCCATATATATA [CACACA_site4522],11
11,TAAATCCGTTTGATGGGTACATACATACATACATAT [XGTACX_site8889],9.73
12,TATATATATATATATTGTACATAATGTATATATGTT [XGTACX_site3448],9.74
13,AAAATAAAATAAAATACACACATACATACATACAAA [CACACA_site5366],10.2
14,TAATAAAATAATATCACACATATTTATATATATTAT [CACACA_site5814],9.61
15,TTTTTAATTAACTTTGTAAACTTATATATATATATA [TGCATGCA_negctrl_site311],9.6
16,AAAAAAAAAAAACACACACACACACCCAAATATATA [CACACA_site150],10.6
17,CCAATTCAAATATGCACACAAATTTGAAAACGATTA [CACACA_site3607],9.71
18,TTATGCAATTTGTATTGTACATTCATGATATTAATA [XGTACX_site5070],9.53
19,AACAAATACAGACACACACACACACCCAAAAAAAAA [CACACA_site515],10.9
20,TAAGAAATAAATAGTACACACATAGACACCCACCGA [CACACA_site1516],10.4
21,AAAAAAAAAAAATACACACACATAAAAAAAAAAATA [CACACA_site1858],10.9
22,AAAAAAATGAAACACACACACACATATATATATATA [CACACA_site1043],10.4
23,ATAAATATAGGACACACACACATATTATATATATAT [CACACA_site5658],10.5

row,Sequence,gcPBM binding intensity (ln)
1,TAAAGGCAAACAAACACACACACATATATACCTATA [CACACA_site7078],10.6
2,TAAGATATAAAAAATGTGCACATTAAAGTATTAATT,9.86
3,TACATATACATATACACACACACACCCAAATAAATA [CACACA_site1344],10.5
4,TAAACACCCATATAAACACACATATAAACACCCATA [CACACA_site5382],10.3
5,AAAAAAAAAAAAAACACACACACACCCAAATATATA [CACACA_site1169],11.3
6,TGTTAATTAAAACATCATTAATATTATTAAAAATAC [XGTACX_negctrl_site509],9.36
7,TATTTAAAATAATGTGCAAAAGAATAAATAAATAAA [TGCATGCA_negctrl_site194],9.74
8,AAAAAAAACGCACATACACACACACCCATATATATA [CACACA_site9118],10.4
9,ATTATTTACCACAACACACAAATATTTACCAATCAT [CACACA_site5472],10.5
10,ATAAAAAAAAGACACACACACATATATATATATATA [CACACA_site3073],10.3
11,TTTTATGCATGTGAAGTGCAAAATAAAAAATAAAAT [GTGCAC_site9612],9.56
12,CAAAATAATATATATACACACACACCGATATATATA [CACACA_site8082],10.8
13,TATATAACTAAAATAACACACATATATAAAAATATA [CACACA_site7416],9.88
14,TATAGCAAAAAATTTACACACATGTTTTTTCTATAC [CACACA_site325],9.9
15,AAGAATTATTTTTTATGTACTTATATGTCAATTTTC [XGTACX_site6676],9.68
16,TCTTTTTTTTTACATACTTTTTTCCTTTTTTTTTTA [CACACA_negctrl_site1429],9.71
17,ATTTGGCATAGACACACACACACACGCACGCACATA [CACACA_site6424],11.1
18,AGTATACACAAACACACACACACAAAAAAAAAAAAA [CACACA_site8036],10.7
19,CACGCACGCAGACACACACACACACGCACATATATA [CACACA_site6303],10.6
20,TTATATATAGATCACACACACACACCGGTTTTAAAA [CACACA_site4220],11.2
21,ATGTTTTATAAAAGGCGTACACATATGCTTAAGTAA [XGTACX_site6232],9.71
22,AATATTAAAAACAAAACACACAAAAAAAAATAAACT [CACACA_site6470],10.2
23,AAAAACCATTGGCACACACACATAATATATAATATA [CACACA_site4903],11.4

row,Sequence,gcPBM binding intensity (ln)
1,TAACTTAAATAATACATACACACATGTACATACAGA [CACACA_site1594],10.2
2,TATAAATAAATTTATACACACACACCCATATATATA [CACACA_site8183],10.3
3,AACAAATACGAACACACACACACACTAAAAAAAAAA [CACACA_site6386],10.8
4,TAATAAATAAATGACACACACACACGCAAAAAAAAA [CACACA_site7275],10.6
5,ATAAATAAAAACACAAAACAAAACAAAACAAAACAA [CACACA_negctrl_site1257],9.61
6,GTAATATGTATCCATACACACATACAGTTTATTTGC [CACACA_site6540],9.96
7,TATAATATTAATGACTGTACTCATACGTATATTTAT [XGTACX_site5493],9.76
8,ACCGTGGGAAGACACACACACACACCCACATATATA [CACACA_site333],11
9,AAAAAAAAAAAAAAAACACACACAACACCCATACCT [CACACA_site9208],10.4
10,TACATATATAAAAAAACACACACATATATATATATA [CACACA_site8315],9.93
11,TATATGTTATATTTAACACACATATAAGGTACATAT [CACACA_site612],9.83
12,AAAAAATTTATAAAAGCACACAAAATAAAAAAAAAT [CACACA_site8420],9.78
13,TTTCAAAAAAATAATGTGCACATTAGAAAATAAATA [GTGCAC_site9416],9.78
14,AAAGAAAGAAAACACACACACATATATATATATCAA [CACACA_site3743],10.9
15,GACATAGTCATATACTGTACTTTATATTATTGTGTA [XGTACX_site6636],9.66
16,ATATAACATGGACACACACACATATATATATATTAT [CACACA_site6135],10.4
17,TACATAAATTAAAACACACACACACCCAAAAAAAAA [CACACA_site2261],10.5
18,AAAAAAGGAAAAGATACACACCGTAAATTAAAATTT [CACACA_site5908],10.2
19,ATATATAACGTGCACACACACATTTACGTATGAATA [CACACA_site6948],10
20,AAAATGAACTCACGAGCACACACACCCATATATATA [CACACA_site8247],10.3
21,ATGAATTTTTCTCTACAAAAGGATATAATAAAAATA [XGTACX_negctrl_site461],9.37
22,ATAAAATGGGCAAACACACACAAAAAAAAGATATAT [CACACA_site1648],10.3

# Source: the supplement of paper PMC11417369
